# Article PMC4336329 (PLoS ONE, 2015)
# The whole screen tested about 310,000 compounds, of which about 14,000 (4.5%) showed an effect of 50% or more. The effect is printed as a negative number. The list comes from a sample in which strong results are over-represented; it also holds similar structures and randomly drawn compounds.
# Target: human ether-à-go-go-related gene (hERG) potassium channel (human, UniProt Q12809)
# Assay: primary screen, population patch clamp on CHO cells stably expressing hERG; higher = less effect of the substance
# 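Further: peak tail current of the secondary pulse compared with the same well before compound.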
# human ether-à-go-go-related gene (hERG) potassium channel, sequence (Q12809 whole entry, looked up): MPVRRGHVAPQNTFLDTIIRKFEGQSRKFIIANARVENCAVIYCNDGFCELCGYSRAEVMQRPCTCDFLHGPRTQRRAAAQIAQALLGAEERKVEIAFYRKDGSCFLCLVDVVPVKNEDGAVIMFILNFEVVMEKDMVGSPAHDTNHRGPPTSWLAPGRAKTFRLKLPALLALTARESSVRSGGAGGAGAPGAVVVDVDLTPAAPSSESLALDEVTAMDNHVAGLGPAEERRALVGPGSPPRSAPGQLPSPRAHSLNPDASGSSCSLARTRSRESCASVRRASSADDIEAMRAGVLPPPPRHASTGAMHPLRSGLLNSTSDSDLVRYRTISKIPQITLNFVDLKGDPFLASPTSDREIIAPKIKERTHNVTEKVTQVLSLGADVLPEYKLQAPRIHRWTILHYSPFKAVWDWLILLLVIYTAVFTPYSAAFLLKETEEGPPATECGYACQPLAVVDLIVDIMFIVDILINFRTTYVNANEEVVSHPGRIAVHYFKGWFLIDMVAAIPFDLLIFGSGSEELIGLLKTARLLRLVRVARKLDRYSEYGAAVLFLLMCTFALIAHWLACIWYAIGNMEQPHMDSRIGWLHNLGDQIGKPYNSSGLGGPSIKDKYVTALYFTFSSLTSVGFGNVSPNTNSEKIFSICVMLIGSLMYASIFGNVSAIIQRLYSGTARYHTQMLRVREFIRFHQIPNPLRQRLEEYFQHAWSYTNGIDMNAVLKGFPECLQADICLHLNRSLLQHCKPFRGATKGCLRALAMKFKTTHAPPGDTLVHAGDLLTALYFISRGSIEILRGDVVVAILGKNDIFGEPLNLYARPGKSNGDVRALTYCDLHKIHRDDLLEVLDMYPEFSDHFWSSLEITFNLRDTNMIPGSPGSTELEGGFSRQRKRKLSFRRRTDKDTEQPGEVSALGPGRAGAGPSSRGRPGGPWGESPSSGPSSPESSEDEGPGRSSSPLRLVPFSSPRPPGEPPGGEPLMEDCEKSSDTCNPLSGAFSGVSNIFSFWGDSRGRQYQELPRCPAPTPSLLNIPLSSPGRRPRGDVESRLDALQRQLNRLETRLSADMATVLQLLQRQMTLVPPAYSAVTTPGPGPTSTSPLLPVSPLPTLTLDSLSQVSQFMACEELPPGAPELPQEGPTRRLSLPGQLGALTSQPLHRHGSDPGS
row,SMILES,"hERG current change (%, negative = inhibition) at 10uM"
1,CCc1c(C)nc(SCC(=O)Nc2cccc(Br)c2)[nH]c1=O,16.3%
2,Cc1ccc(C)c(SCC(=O)N(C)CC(=O)Nc2ccc(N3CCOCC3)cc2)c1,-5.12%
3,COc1ccccc1OCCCCN1CCC(C)CC1,-16%
4,O=C(CSc1ccccc1)N1CCN(c2ccc(F)cc2)CC1,10.8%
5,CC1CC(c2ccccc2)n2nc(NC(=O)c3cccs3)nc2N1 (stereo not drawn),16.6%
6,CC(C)(C)n1nnnc1C(c1ccc(F)cc1)N(Cc1ccc(F)cc1)Cc1ccco1 (stereo not drawn),1.97%
7,CCOc1ccc(CCNC(=O)CN(C)S(=O)(=O)c2cccc3nsnc23)cc1OCC,-9.79%
8,CCn1c(SCC(=O)NCc2ccccc2)nc2ccccc2c1=O,-11.6%
9,Cc1ccc(NC(=O)Cn2c(/C=C/c3ccccc3)nc3ccccc32)cc1C,-0.723%
10,Cc1cccc(OCC(O)CN2CCN(CCN3C(=O)c4cccc5cccc(c45)C3=O)CC2)c1C (stereo not drawn),-35.7%
11,CC(Oc1cc2oc(=O)c3c(c2cc1Cl)CCCC3)C(=O)NCc1ccncc1 (stereo not drawn),-41.8%
12,COc1ccc(OCc2cccc(C(=O)Nc3ccc(CN4CCCCC4)cc3)c2)cc1,-72.8%
13,COCCCNCCCOc1ccc(Cl)cc1C(C)(C)C,-57.5%
14,COC(=O)CSc1nnc(COc2ccc([N+](=O)[O-])cc2)n1C,-47.6%
15,CC(=C/c1ccco1)/C=N/NC(=O)Cc1cccn1C,-6.63%
16,COc1ccc(OC)c(NC(=O)CCN2CCN(Cc3ccccc3)CC2)c1.Cl,-32.9%
17,CCOC(=O)c1nn(-c2ccc(Cl)cc2)c(C)cc1=O,-0.00902%
18,c1cc(-c2ccncc2)ccn1,20.9%
19,CCc1c2c(nc3ccc(OC(=O)N4CCC(N5CCCCC5)CC4)cc13)-c1cc3c(c(=O)n1C2)COC(=O)[C@]3(O)CC.Cl.O,12.8%
20,CN1CCN(CCOc2ccc(-c3ccccc3)cc2)CC1.Cl,-56.3%
21,CC(C)N1CCN(Cc2ccc(OC3CCCC3)cc2)CC1CCO (stereo not drawn),-10.7%
22,CCCCN(CCCC)CC(O)COc1ccc(Br)cc1 (stereo not drawn),-74.4%
23,Cc1ccccc1CNc1nnnn1C,12.4%

row,SMILES,"hERG current change (%, negative = inhibition) at 10uM"
1,N/C(=N\OC(=O)c1ccccc1Cl)c1ccccc1,-16.2%
2,CCOc1ccc(CN2CCN(Cc3cnc(N4CCOCC4)s3)CC2CCO)cc1 (stereo not drawn),-39.8%
3,Cc1nn(Cc2cccc(C(=O)Nc3ccn(Cc4ccccc4F)n3)c2)c(C)c1[N+](=O)[O-],6.24%
4,CC(C)OCC(O)CN1CCN(C(c2ccccc2)c2ccccc2)CC1.Cl (stereo not drawn),-58.1%
5,CCOc1cccc(CN2CCCC(CCC(=O)NCc3ccccc3F)C2)c1O (stereo not drawn),-65%
6,O=C(O)c1ccc(N2C(=O)CC(N3CCC(c4nc5ccccc5[nH]4)CC3)C2=O)cc1 (stereo not drawn),4.95%
7,O=C(Nc1cccc(F)c1)C1CCN(C(=O)Cc2ccccc2)CC1,-7.55%
8,CCCC(=O)c1ccc(N2CCN(C(=O)c3cccs3)CC2)c(F)c1,-75.1%
9,COc1ccc(OC)c(CN2CCN(Cc3cc(=O)oc4cc(O)ccc34)CC2)c1,-74.8%
10,CS(=O)(=O)N1CCN(Cc2ccc(C(F)(F)F)cc2)CC1.O=C(O)C(=O)O,0.441%
11,CCn1c(=O)c2c(nc(SCC(=O)NCC3CCCO3)n2C)n(C)c1=O (stereo not drawn),-0.794%
12,NC(=O)Cn1c(=O)n(Cc2ccco2)c(=O)c2c3c(sc21)CCCCC3,5.2%
13,Cl.Clc1ccc(SCCOCCN2CCc3ccccc3C2)cc1,-53.7%
14,CCC(CC)C(=O)Nc1cccc(/C(C)=N/NC(=O)c2ccccc2Cl)c1,6.73%
15,O=C1OCCC1Sc1nnc(-c2cccs2)n1Cc1ccccc1 (stereo not drawn),-29.5%
16,COc1ccc(C(=O)Nc2cc(C)c3c(=O)oc4ccccc4c3n2)cc1,7.49%
17,Cn1cc(CN2CCC(C(=O)N3CCCCC3)CC2)c(-c2ccccc2F)n1,4.1%
18,CC(C)N(CCNC(=O)c1ccc(CS(=O)(=O)c2c(Cl)cccc2Cl)o1)Cc1ccccc1,-70.6%
19,CCCCOc1ccc(CSC(=N)N)cc1Cl.Cl,-21.9%
20,Cc1nc2c3cc(F)ccc3n(Cc3ccc(F)cc3)c2s1,13.8%
21,COc1cc(CN2CCN(C(=O)c3cccc4ccccc34)CC2)cc(OC)c1OC.O=C(O)C(=O)O,4.24%
22,Cc1ccc(CN2CCN(/N=C/c3ccccc3)CC2)cc1,-12.7%
